Test results from PubChem BioAssay (NCATS).
“And” between values parts separate entries of the source, which are not always exact repeats. Identical values can stand only once. Results filed as inconclusive are left out. Entries that show only a call come without a potency. Some structures have more than one record in an assay (separate samples or runs), and their calls can disagree. The source made the active and inactive calls. Unless noted, the call rests on the fitted dose curve; in most records, active means well fitted curve in the direction sought with a large enough effect; inconclusive means small, poorly fitted or top-dose-only effect, or another doubt; inactive means no such curve, though single readings can be large; an effect the other way counts as inactive or inconclusive.

Assays:
[1] = qHTS assay for measurement of the activity of small molecule inhibitors on Zika virus induced Caspase-3 activity in human iPSC derived neural progenitor cells (hNPCs) (AID 1224857); further: nearly all actives have a fitted effect of over 65% in size
In short: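 Percent inhibition of virus-induced caspase-3/7 luminescence (Caspase-Glo), scaled between uninfected cells and Zika-infected cells. hNPCs received compound 1 hr before ZIKV at 2 FFU/cell, with 6 hours infection at 37 C.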

[2] = qHTS assay for measurement of the activity of small molecule inhibitors on Zika virus induced Caspase-3 activity in human astrocytoma cells (AID 1224859)
In short: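 Luminescent caspase-3/7 read-out (30 min reagent, room temperature) in human SNB-19 cells infected 6 h with ZIKV (2 FFU/cell) after 1 h compound pre-incubation; Data were normalised to uninfected and infected wells.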

[3] = qHTS assay to identify small molecule inhibitors of chordoma cells - UCH-1 (AID 1259355); further: nearly all actives have a fitted effect of over 55% in size
In short: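 800 cells/well, overnight attach; compounds pinned at 15 concs, then auranofin/camptothecin/doxorubicin/rubitecan/topotecan combo added; 48hr 37 C, 5% CO2; CellTiter-Glo, 30min RT, luminescence.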

[4] = qHTS assay to identify small molecule inhibitors of chordoma cells - UCH-2 (AID 1259356)
[5] = P-glycoprotein substrates identified in KB-3-1 adenocarcinoma cell line, qHTS therapeutic library screen (AID 1346986); further: nearly all actives have a fitted effect of over 60% in size
In short: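 Dose-response cytotoxicity, KB-3-1 vs P-gp-high KB-8-5-11, no colchicine in assay medium. Read: CellTiter-Glo at 72 h.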

[6] = P-glycoprotein substrates identified in KB-8-5-11 adenocarcinoma cell line, qHTS therapeutic library screen (AID 1346987); further: nearly all actives have a fitted effect of over 65% in size; further: potency means the concentration at half of the fitted maximal effect
In short: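 In this qHTS, P-gp-rich KB-8-5-11 cells received library compounds across a concentration range. Viability was quantified by luminescence after 72 h at 37 degree C.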

[7] = qHTS profiling of the MIPE4 collection as inhibitors of Plasmodium falciparum (3D7) proliferation (AID 743344; call rule not given here); conditions: P. falciparum 3D7 in erythrocytes, SYBR Green DNA fluorescence, 72 h; at 28.5 µM (top of the series) unless noted
In short: (§1)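 Parasite DNA was quantified by SYBR Green I fluorescence (ex 485, em 535 nm) after overnight lysis in saponin/Triton buffer at room temperature. Cultures at 0.3% parasitemia and 2.5% hematocrit were first exposed to compound for 72 h at 37 C; signals were normalised to artemisinin (0.29 uM) and vehicle wells.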

[8] = qHTS profiling of the MIPE4 collection as inhibitors of Plasmodium falciparum (DD2) proliferation (AID 743345; call rule not given here); conditions: P. falciparum Dd2 in erythrocytes, SYBR Green DNA, 72 h; at 28.5 µM (top of the series) unless noted
In short: as §1

[9] = qHTS profiling of the MIPE4 collection as inhibitors of Plasmodium falciparum (DD2) proliferation (Rep 2) (AID 743346; call rule not given here); conditions: P. falciparum Dd2 in erythrocytes, SYBR Green DNA, 72 h; at 28.5 µM (top of the series) unless noted
In short: as §1

[10] = qHTS profiling of the MIPE4 collection as inhibitors of Plasmodium falciparum (HB3) proliferation (AID 743347; call rule not given here); conditions: P. falciparum HB3 in erythrocytes, SYBR Green DNA, 72 h; at 28.5 µM (top of the series) unless noted
In short: as §1

[11] = qHTS Screen of the MIPE 4.0 Collection Against Ewings Sarcoma (TC32) (AID 1259256); further: potency means the concentration at half of the fitted maximal effect; nearly all actives have a fitted effect of over 45% in size
In short: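 Cells plated in serum-containing RPMI (5% FBS) and treated with compound dilutions for 48 h. Readout luminescent viability; normalization relied on vehicle (no inhibition) and media-only columns (full inhibition).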

Which Potency [1] does the source give for `O=C(O)CCc1nc(-c2ccccc2)c(-c2ccccc2)o1` here?
The Potency was “inactive”.

And the Potency [2]?
Its Potency is “inactive”.

And the Potency [3]?
Its Potency is “inactive”.

What about the outcome [4] of the same compound?
The outcome was “inactive”.

What about the Potency [5] of the same compound?
The Potency was “inactive”.

And the Potency [6]?
Its Potency is “inactive”.

What does the source list for `COc1cc(Nc2ncc(F)c(Nc3ccc4c(n3)NC(=O)C(C)(C)O4)n2)cc(OC)c1OC`?
parasite growth, % of DMSO control [7]: 5.27%; parasite growth remaining, % of DMSO control (lower = more inhibition) [8]: 7%; parasite growth, % of control (lower = inhibition) [9]: 6.47%; growth, % of control [10]: 2.09%; Potency [1]: inactive; Potency [2]: inactive; Potency [6]: 2.59 µM (active) and 18.4 µM (active) and inactive

Which results are given for `CC(=O)N[C@@H](CS)C(=O)O`?
Potency [1]: inactive; Potency [2]: inactive; Potency [3]: inactive; outcome [4]: inactive; Potency [6]: inactive

What does the source list for `CN(C)CCC(c1ccccc1)c1ccccn1` (stereo not drawn)?
Potency [1]: inactive; Potency [2]: inactive; Potency [3]: inactive; outcome [4]: inactive; Potency [6]: inactive

What does the source list for `NC(N)=Nc1nc(CSCC/C(N)=N/S(N)(=O)=O)cs1`?
Potency [1]: inactive; Potency [2]: inactive; Potency [3]: inactive; outcome [4]: inactive; Potency [6]: inactive

For `CC/C(=C(\c1ccccc1)c1ccc(OCCN(C)C)cc1)c1ccccc1`, which Potency [1] is on record?
Its Potency is “inactive”.

And the Potency [2]?
Its Potency is “inactive”.

And the outcome [4]?
Its outcome is “inactive”.

With `Cn1c(N2CCCCS2(=O)=O)nc(C(=O)NCc2ccc(F)cc2)c(O)c1=O` as the compound, how does the parasite growth, % of DMSO control [7] read?
Its parasite growth, % of DMSO control is 101%.

What about the parasite growth remaining, % of DMSO control (lower = more inhibition) [8] of the same compound?
The parasite growth remaining, % of DMSO control (lower = more inhibition) was 104%.

What about the parasite growth, % of control (lower = inhibition) [9] of the same compound?
The parasite growth, % of control (lower = inhibition) was 83.1%.

What about the Potency [1] of the same compound?
The Potency was “inactive”.

And the Potency [2]?
Its Potency is “inactive”.

What about the Potency [11] of the same compound?
The Potency was 23.5 µM (active).

And the Potency [6]?
Its Potency is “inactive”.
